The whole screen tested about 53,000 sequences, of which about 4,900 (9.2%) were called active. Cut-off read from the data, not from the text of the source: active = GI50 up to about 1.1 µM and inactive = higher. The full list was thinned out, with actives kept by preference. Results with a measured potency or affinity are listed apart.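 Results reflect a 48-hour exposure of cells in 96-well plates to compound at five concentrations. Here, GI50 denotes the concentration required for 50% inhibition of growth.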
system: NCI-H522; assay: NCI tumour cell line growth inhibition, 48 h

| Substance | GI50 [µM] |
| --- | --- |
| CISPLATIN, CHEMBL11359 | 2.03 |
| cis-Bis[[(trimethylsilyl)methyl]amino]tetrachloroplatinum(IV), CHEMBL2146191 | 8.22 |
| [Bis(aminomethyl)tetramethylenesilane]tetrachloropaltinum(IV), CHEMBL2146189 | 2.18 |
| [Bis(aminomethyl)pentamethylenesilane]tetrachloropaltinum(IV), CHEMBL2146204 | 0.776 |
| [Bis(aminomethyl)diethylsilane]tetrachloroplatinum(IV), CHEMBL2146203 | 2.65 |
| [Bis(aminomethyl)dimethylsilane]dichloroplatinum (II), CHEMBL2146201 | 4.94 |
| [Bis(aminomethyl)tetramethylenesilane]dichloropaltinum(II), CHEMBL2146205 | 7.62 |
| mu-(1,7-nanodiamine-N,N')bis-(cis-aminedichloroplatimum (II)), CHEMBL2146215 | 7.94 |
| [Bis(aminomethyl)pentamethylenesilane]dichloropaltinum(II), CHEMBL2146202 | 1.52 |
| [Bis(aminomethyl)dimethylsilane]tetrachloroplatinum(IV), CHEMBL2146190 | 1.83 |

— ChEMBL document CHEMBL1201862, “PubChem BioAssay data set” (2004)
